For this experiment, the target named is Estrogen receptor (Homo sapiens) (UniProt P03372). In words: displacement of fluorescent estrogen from ERalpha – cell-based, Cos7 ERalpha-GFP, flow cytometry, primary screen (AID 1211).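 Also: 0% = DMSO vehicle wells and 100% = no E2-Alexa633 signal left.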 The following applies: fluorescent ligand competition, stronger effect = higher value. A general note: Flow cytometry measures light scatter and fluorescence of single cells or particles in a stream.

Activity calls are given as the source filed them. No rule for the calls is given here.

Chain of Estrogen receptor (Homo sapiens) (P03372 whole entry, looked up): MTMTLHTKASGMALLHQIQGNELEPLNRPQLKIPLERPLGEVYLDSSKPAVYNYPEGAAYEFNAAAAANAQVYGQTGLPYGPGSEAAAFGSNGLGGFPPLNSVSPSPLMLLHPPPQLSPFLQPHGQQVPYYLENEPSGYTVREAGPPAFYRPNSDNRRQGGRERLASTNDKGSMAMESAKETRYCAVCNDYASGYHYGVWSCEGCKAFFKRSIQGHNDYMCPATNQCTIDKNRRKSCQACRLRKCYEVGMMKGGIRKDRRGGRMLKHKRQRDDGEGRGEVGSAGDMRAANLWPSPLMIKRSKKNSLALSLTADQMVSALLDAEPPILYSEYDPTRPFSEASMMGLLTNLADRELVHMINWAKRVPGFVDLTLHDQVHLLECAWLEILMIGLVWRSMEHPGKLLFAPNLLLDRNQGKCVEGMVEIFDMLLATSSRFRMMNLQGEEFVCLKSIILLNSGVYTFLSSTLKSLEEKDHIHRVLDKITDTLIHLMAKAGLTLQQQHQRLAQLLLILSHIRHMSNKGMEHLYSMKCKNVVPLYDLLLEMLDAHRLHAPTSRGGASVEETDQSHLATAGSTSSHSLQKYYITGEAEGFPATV

Regarding `C/C=C(/C(=C/C)c1ccc(O)cc1)c1ccc(O)cc1`, the inhibition of ligand binding was 76% (active) (at 10 µM) and 87% (binding inhibition, at 0.1 µM).

On to `CCc1ccc(Nc2cc(C(=O)NCCCN3CCOCC3)c3ccccc3n2)cc1`, for which the inhibition of ligand binding runs as follows: (at 10 µM) 25% (inactive); (binding inhibition, at 0.1 µM) 32%.

Regarding `COc1ccccc1NC(=O)c1ccccc1NC(=O)c1cc(Cl)ccc1NC(=O)c1ccco1`, the inhibition of ligand binding reads like this: (at 10 µM) 32% (inactive); (binding inhibition, at 0.1 µM) 3%.

Regarding `Cc1cccc(N2CSC3=C(C#N)C(c4ccc(C)o4)CC(=O)N3C2)c1` (stereo not drawn), the inhibition of ligand binding by setting is: (at 10 µM) 27% (inactive); (binding inhibition, at 0.1 µM) 13%.

On to `O=C(c1cc2ncc(Br)cn2n1)N1CCN(C(=O)c2ccco2)CC1`, for which the inhibition of ligand binding is 2% (inactive) (at 10 µM) and 15% (binding inhibition, at 0.1 µM).

On to `O=C(Nc1ccc(-c2nc3ccc(NC(=O)c4cccs4)cc3[nH]2)cc1)c1cccs1`, for which the inhibition of ligand binding by setting is: (at 10 µM) 39% (inactive); (binding inhibition, at 0.1 µM) 20%.

On to `Cc1ccc(-n2nnnc2SCC(=O)Nc2cccc(NC(=O)c3ccco3)c2)cc1C`, for which the inhibition of ligand binding (at 10 µM) is 46% (inactive) and the inhibition of ligand binding (binding inhibition, at 0.1 µM) came to 7%.

Turning to `Cc1ccccc1Nc1nnc(SCC(=O)NCc2ccco2)s1`, the inhibition of ligand binding (at 10 µM) was 40% (inactive) and the inhibition of ligand binding (binding inhibition, at 0.1 µM) amounted to 11%.

Turning to `O=C(O)C1OC(Oc2c(-c3ccc(O)c(O)c3)oc3cc(O)cc(O)c3c2=O)C(O)C(O)C1O` (stereo not drawn), the inhibition of ligand binding is, setting by setting: (at 10 µM) 0% (inactive); (binding inhibition, at 0.1 µM) 62%.

On to `CCCCNS(=O)(=O)c1ccc(NC(=O)C(Sc2ccccc2)c2ccccc2)cc1` (stereo not drawn), for which the inhibition of ligand binding by setting is: (at 10 µM) 25% (inactive); (binding inhibition, at 0.1 µM) 21%.

As for `Oc1c(Cl)cc(Cl)cc1Sc1cc(Cl)cc(Cl)c1O`, the inhibition of ligand binding was 37% (inactive) (at 10 µM) and 28% (binding inhibition, at 0.1 µM).

On to `COc1ccc(-c2nnc(-c3cc4c(ccc5ccccc54)oc3=O)o2)cc1`, for which the inhibition of ligand binding is 58% (inactive) (at 10 µM) and 35% (binding inhibition, at 0.1 µM).

For `O=C(NCc1ccco1)c1cc2ccc(O)cc2oc1=O`, the inhibition of ligand binding by setting is: (at 10 µM) 5% (inactive); (binding inhibition, at 0.1 µM) 46%.

Turning to `O=C1C=CC(O)(c2cc(=O)c3c(O)cc(O)cc3o2)C=C1`, the inhibition of ligand binding is 38% (inactive) (at 10 µM) and 42% (binding inhibition, at 0.1 µM).

`COc1ccc(-n2c(SCC(=O)Nc3nccs3)nc3sc4c(c3c2=O)CCN(C)C4)cc1`: the inhibition of ligand binding (at 10 µM) is 30% (inactive) and the inhibition of ligand binding (binding inhibition, at 0.1 µM) worked out at 24%.

As for `Nc1cc2sc(-c3ccc(C(=O)O)cc3)nc2cc1Cl`, the inhibition of ligand binding (at 10 µM) was 24% (inactive) and the inhibition of ligand binding (binding inhibition, at 0.1 µM) worked out at 49%.

Regarding `CC1(C)CCCN(C(=O)c2coc(=O)c(Br)c2)C1`, the inhibition of ligand binding (at 10 µM) was 33% (inactive) and the inhibition of ligand binding (binding inhibition, at 0.1 µM) stood at 25%.

Regarding `COc1ccc(C2Nc3ccccc3C(=O)N2c2ccccc2)cc1CSc1ccccn1` (stereo not drawn), the inhibition of ligand binding was 44% (inactive) (at 10 µM) and 17% (binding inhibition, at 0.1 µM).

With `Cc1ccc(-c2nnc(-c3ccc(NC(=O)c4ccco4)cc3)o2)cc1`, the inhibition of ligand binding is 0% (inactive) (at 10 µM) and 8% (binding inhibition, at 0.1 µM).

`CCOC(=O)C1CCCN(C(=O)c2ccc(CS(=O)(=O)c3ccc(C)cc3)o2)C1` (stereo not drawn): the inhibition of ligand binding (at 10 µM) was 30% (inactive) and the inhibition of ligand binding (binding inhibition, at 0.1 µM) turned out to be 6%.

For `Cc1cc([N+](=O)[O-])c2c(c1C)C1C=CCC1C(c1ccccn1)N2` (stereo not drawn), the inhibition of ligand binding was 72% (active) (at 10 µM) and 10% (binding inhibition, at 0.1 µM).

Consider `O=c1cc(O)c2sc(Nc3ccc(F)cc3)nc2[nH]1`, for which the inhibition of ligand binding is 9% (inactive) (at 10 µM) and 48% (binding inhibition, at 0.1 µM).

Consider `CCc1cccc2c(C(=O)Cn3nnc(-c4ccc(OC)c(OC)c4)n3)c[nH]c12`, for which the inhibition of ligand binding is 10% (inactive) (at 10 µM) and 24% (binding inhibition, at 0.1 µM).

Regarding `CC(=O)Nc1ccc(N=Cc2nc(-c3ccc(C)cc3)oc2O)cc1`, the inhibition of ligand binding (at 10 µM) was 29% (inactive) and the inhibition of ligand binding (binding inhibition, at 0.1 µM) was determined as 60%.

Regarding `COc1ccc(OC)c(N2C(=O)[C@@H]3C(c4ccccc4Cl)=NO[C@@H]3C2=O)c1`, the inhibition of ligand binding is, setting by setting: (at 10 µM) 57% (inactive); (binding inhibition, at 0.1 µM) 24%.

In the case of `O=c1cc(-c2ccc(O)c(-c3c(O)cc(O)c4c(=O)cc(-c5ccc(O)cc5)oc34)c2)oc2cc(O)cc(O)c12`, the inhibition of ligand binding (at 10 µM) is 24% (inactive) and the inhibition of ligand binding (binding inhibition, at 0.1 µM) stood at 9%.

As to `Nc1ccc2nn(-c3cccc4ccccc34)nc2c1`, the inhibition of ligand binding (at 10 µM) was 0% (inactive) and the inhibition of ligand binding (binding inhibition, at 0.1 µM) was found to be 12%.

Consider `O=C(COC(=O)CC1CCCC1)Nc1cc2c(cc1Cl)C(=O)c1ccccc1C2=O`, for which the inhibition of ligand binding runs as follows: (at 10 µM) 37% (inactive); (binding inhibition, at 0.1 µM) 24%.

As for `CC(=O)c1sc2nc(SCC(=O)N3CCCCC3)[nH]c(=O)c2c1C`, the inhibition of ligand binding (at 10 µM) was 33% (inactive) and the inhibition of ligand binding (binding inhibition, at 0.1 µM) came out at 30%.

Consider `Oc1ccc(-c2nccc(-c3cccs3)n2)cc1`, for which the inhibition of ligand binding reads like this: (at 10 µM) 40% (inactive); (binding inhibition, at 0.1 µM) 28%.

As for `O=C(O)C1Nc2c(O)cc(Cl)c([N+](=O)[O-])c2C2C=CCC12` (stereo not drawn), the inhibition of ligand binding runs as follows: (at 10 µM) 50% (inactive); (binding inhibition, at 0.1 µM) 20%.

For `Oc1ccc(-c2nc3ccc4ccccc4c3c3c2CCC3)cc1O`, the inhibition of ligand binding is 41% (inactive) (at 10 µM) and 44% (binding inhibition, at 0.1 µM).

With `Cc1ccsc1/C=C(\C(=O)c1ccc(OC(C)C)cc1)c1nc2ccccc2o1`, the inhibition of ligand binding runs as follows: (at 10 µM) 12% (inactive); (binding inhibition, at 0.1 µM) 40%.

On to `Oc1ccc(-c2cn3cc(C(F)(F)F)ccc3n2)cc1`, for which the inhibition of ligand binding is, setting by setting: (at 10 µM) 29% (inactive); (binding inhibition, at 0.1 µM) 7%.

Values taken from PubChem BioAssay AID1211 (NMMLSC, 2008).
